Source: publication PMC5540273 (PLoS ONE, 2017)

What was measured:
Details in all cases: concentration: 1 μM, replicates: in singlicate; n = 1
AAK1 = tested on: AAK1
ABL1-nonphosphorylated = tested on: ABL1-nonphosphorylated
ABL1-phosphorylated = tested on: ABL1-phosphorylated
ABL2 = tested on: ABL2
ACVR1B = tested on: ACVR1B
ACVR1 = tested on: ACVR1
ACVR2A = tested on: ACVR2A
ACVR2B = tested on: ACVR2B
ACVRL1 = tested on: ACVRL1
ADCK3 = tested on: T1, ADCK3
T1 construct: gene CABC1

ADCK4 = tested on: ADCK4
AKT1 = tested on: AKT1
AKT2 = tested on: AKT2
AKT3 = tested on: AKT3
ALK = tested on: ALK
AMPK-alpha1 = tested on: T2, AMPK-alpha1
T2 construct: gene PRKAA1

AMPK-alpha2 = tested on: T3, AMPK-alpha2
T3 construct: gene PRKAA2

ANKK1 = tested on: ANKK1
ARK5 = tested on: T4, ARK5
T4 construct: gene NUAK1

ASK1 = tested on: T5, ASK1
T5 construct: gene MAP3K5
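Also: KINOMEscan kinase panel screen.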

SMILES	%Inh (AAK1) [%]	%Inh (ABL1-nonphosphorylated) [%]	%Inh (ABL1-phosphorylated) [%]	%Inh (ABL2) [%]	%Inh (ACVR1B) [%]	%Inh (ACVR1) [%]	%Inh (ACVR2A) [%]	%Inh (ACVR2B) [%]	%Inh (ACVRL1) [%]	%Inh (ADCK3) [%]	%Inh (ADCK4) [%]	%Inh (AKT1) [%]	%Inh (AKT2) [%]	%Inh (AKT3) [%]	%Inh (ALK) [%]	%Inh (AMPK-alpha1) [%]	%Inh (AMPK-alpha2) [%]	%Inh (ANKK1) [%]	%Inh (ARK5) [%]	%Inh (ASK1) [%]
Cl.c1ccc(-c2ccc3c(Nc4ccc5[nH]ncc5c4)ccnc3c2)nc1 [GW440137]	18	63	73	28	1	71	57	94.6	19	3	38	0	0	0	31	0	0	14	11	0
CCCCc1nn2ncccc2c1-c1ccnc(Nc2ccc(N3CCN(C)CC3)cc2)n1 [GW684941]	21	95.8	98.8	96.8	67	89	16	35	51	96.7	93.1	0	0	0	72	5	9	0	62	0
CCn1c(-c2nonc2N)nc2c(C#CC(C)(C)O)nc(OC[C@H](N)c3ccccc3)cc21 [GSK943949]	0	0	0	0	0	0	0	0	0	0	0	95.8	98.8	95.8	19	0	3	0	18	0
CN(C)S(=O)(=O)c1cc(-c2ccc3nccc(-c4cccc(S(N)(=O)=O)c4)c3c2)cnc1N [GSK1669921]	26	0	0	17	0	88	0	0	0	16	0	0	5	0	30	3	0	5	11	0
CCS(=O)(=O)c1ccc(OC)c(Nc2nccc(-c3c(-c4cccc(NC(=O)c5c(F)cccc5F)c4)nn4ncccc34)n2)c1 [GSK326180]	22	4	10	10	0	10	0	0	0	0	18	0	15	0	25	2	27	0	18	20
O=c1[nH]cc(-c2ccc(N3CCOCC3)cc2)c2sc(-c3cn[nH]c3)cc12 [GSK2276055]	23	0	0	0	0	0	2	0	0	0	0	0	16	0	4	0	0	21	18	0
COc1cc(Nc2nccc(-c3c(-c4cccc(NC(=O)c5c(F)cccc5F)c4)nn4ncccc34)n2)cc(OC)c1OC [GSK327238]	13	92.9	24	80	14	0	0	0	0	0	93.7	0	11	17	20	9	48	29	97.4	0
O=C(NC1CCN(c2ccnc(Nc3ccc(F)cc3)n2)C1)c1cc2ccccc2s1 (stereo not shown) [GSK1379716]	7	0	0	21	0	0	0	5	11	24	61	0	16	0	3	7	20	0	21	14
Fc1ccc(-c2ncn(C3CCNCC3)c2-c2ccnc(Oc3ccc(-c4ccccc4)cc3)n2)cc1 [SB-245391]	14	1	16	1	72	0	19	0	19	0	0	20	31	15	39	7	20	7	1	23
Cl.Cl.NCC(NCc1ccc(-c2ccnc3[nH]ccc23)s1)c1ccccc1 (stereo not shown) [GSK1321565]	67	0	0	1	0	18	0	0	0	25	44	71	25	71	64	45	28	22	82	16
Cn1cc(-c2ccc3c(c2)CCN3C(=O)Cc2cccc(Cl)c2)c2c(N)ncnc21 [GSK2606590]	30	78	30	53	0	0	0	53	0	0	1	0	10	0	30	4	20	0	13	9
COc1cccc(NC(=O)NC2CCN(c3ccnc(Nc4cc(OC)c(OC)c(OC)c4)n3)C2)c1 (stereo not shown) [GSK1379763]	74	0	0	0	0	0	89	0	0	0	59	0	7	0	45	0	0	40	18	0
Nc1ncc(-c2ccc3nccc(-c4ccncc4)c3c2)cc1S(=O)(=O)N1CCOCC1 [GSK1627798]	18	0	0	13	0	0	0	0	0	49	24	0	12	0	30	0	0	5	0	0
Oc1cc(Nc2ccnc3cc(I)ccc23)ccc1F [GW552771]	10	99.1	99.6	91.7	54	97.4	100	93.7	69	19	38	0	16	0	34	15	1	0	18	0
Cl.c1ccc(-c2ccc3c(Nc4ccc5[nH]ccc5c4)ccnc3c2)nc1 [GW440138]	10	85	94.1	48	0	55	29	89	12	2	38	0	0	0	25	0	0	11	4	0
COc1ccc(CNC(=O)NC2CCN(c3ccnc(Nc4ccc(F)cc4)n3)CC2)cc1 [GSK1379788]	13	0	0	0	0	0	0	0	0	9	49	0	0	0	20	0	0	0	5	0
Cl.NC(=O)c1cccc(Nc2nccc(Nc3ccc(Oc4c(Cl)cccc4Cl)c(Cl)c3)n2)c1 [GW659009]	15	67	0	85	100	0	0	0	7	0	14	0	0	0	3	0	0	3	0	0
